Results: publication PMC3315485, “Probing the Informational and Regulatory Plasticity of a Transcription Factor DNA–Binding Domain”
Where a chain is given by its changes, count along the chain named.

These sequences were tested against T1, MarA wild type (WQR) (Escherichia coli, UniProt P0ACH5 1-127) (assay: MITOMI; MITOMI, 295 K (22 C); buffer, salt and pH not stated in the material; high values mean tight binding). Details: protein: ivt; label: fluorescent; dsDNA, one strand shown.
T1 sequence: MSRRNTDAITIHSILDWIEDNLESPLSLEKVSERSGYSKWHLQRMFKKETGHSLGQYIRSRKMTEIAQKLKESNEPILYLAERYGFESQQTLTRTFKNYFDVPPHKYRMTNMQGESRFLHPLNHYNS
Summary of the method: (§1)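 MarA protein variants were produced by in vitro transcription and translation using the RTS E. coli HY kit, with tRNA-lys-bodipy-fl added for fluorescent labelling. Each variant was screened by MITOMI against 64 synthesized versions of the mar binding site, and protein and DNA fluorescence were read on Genepix at 295K. Association constants came from MITOMI, and each site's value is relative to the highest-affinity site for that protein variant.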

| Sequence | binding signal |
| --- | --- |
| ATGGCCCGTTTTGCTAAAT | 0.293 Ka relative to the best site of the variant |
| ATGAATCGTTTTGCTAAAT | 0.215 Ka relative to the best site of the variant |
| ATGGCGCGTTTTGCTAAAT | 0.334 Ka relative to the best site of the variant |
| ATGGTGCGTTTTGCTAAAT | 0.304 Ka relative to the best site of the variant |
| ATGACCCGTTTTGCTAAAT | 0.32 Ka relative to the best site of the variant |
| ATGCACCGTTTTGCTAAAT | 0.261 Ka relative to the best site of the variant |
| ATGAACCGTTTTGCTAAAT | 0.224 Ka relative to the best site of the variant |
| ATGGGTCGTTTTGCTAAAT | 0.232 Ka relative to the best site of the variant |
| ATGCCGCGTTTTGCTAAAT | 0.414 Ka relative to the best site of the variant |
| ATGTGGCGTTTTGCTAAAT | 0.242 Ka relative to the best site of the variant |
| ATGTTCCGTTTTGCTAAAT | 0.197 Ka relative to the best site of the variant |
| ATGGGCCGTTTTGCTAAAT | 0.236 Ka relative to the best site of the variant |
| ATGCGTCGTTTTGCTAAAT | 0.26 Ka relative to the best site of the variant |
| ATGTGTCGTTTTGCTAAAT | 0.284 Ka relative to the best site of the variant |
| ATGACTCGTTTTGCTAAAT | 0.378 Ka relative to the best site of the variant |
| ATGATTCGTTTTGCTAAAT | 0.264 Ka relative to the best site of the variant |

| Sequence | binding signal |
| --- | --- |
| ATGCTACGTTTTGCTAAAT | 0.363 Ka relative to the best site of the variant |
| ATGGAACGTTTTGCTAAAT | 0.299 Ka relative to the best site of the variant |
| ATGCGCCGTTTTGCTAAAT | 0.223 Ka relative to the best site of the variant |
| ATGCTCCGTTTTGCTAAAT | 0.244 Ka relative to the best site of the variant |
| ATGGCTCGTTTTGCTAAAT | 0.35 Ka relative to the best site of the variant |
| ATGCGGCGTTTTGCTAAAT | 0.318 Ka relative to the best site of the variant |
| ATGCAGCGTTTTGCTAAAT | 0.293 Ka relative to the best site of the variant |
| ATGATCCGTTTTGCTAAAT | 0.22 Ka relative to the best site of the variant |
| ATGTGACGTTTTGCTAAAT | 0.253 Ka relative to the best site of the variant |
| ATGAGCCGTTTTGCTAAAT | 0.237 Ka relative to the best site of the variant |
| ATGTTGCGTTTTGCTAAAT | 0.405 Ka relative to the best site of the variant |
| ATGCAACGTTTTGCTAAAT | 0.365 Ka relative to the best site of the variant |
| ATGTACCGTTTTGCTAAAT | 0.215 Ka relative to the best site of the variant |
| ATGGTTCGTTTTGCTAAAT | 0.203 Ka relative to the best site of the variant |
| ATGGATCGTTTTGCTAAAT | 0.224 Ka relative to the best site of the variant |
| ATGACGCGTTTTGCTAAAT | 0.362 Ka relative to the best site of the variant |

Each sequence was assayed against T2, MarA RQR (Escherichia coli, UniProt P0ACH5 1-127, W40R) in the same assay as above. Details: protein: ivt; label: fluorescent; dsDNA, one strand shown.
T2 sequence: T1 sequence with W40R
Summary of the method: as §1

| Sequence | binding signal |
| --- | --- |
| ATGGCCCGTTTTGCTAAAT | 0.811 Ka relative to the best site of the variant |
| ATGAATCGTTTTGCTAAAT | 0.091 Ka relative to the best site of the variant |
| ATGGCGCGTTTTGCTAAAT | 0.577 Ka relative to the best site of the variant |
| ATGGTGCGTTTTGCTAAAT | 0.115 Ka relative to the best site of the variant |
| ATGACCCGTTTTGCTAAAT | 0.701 Ka relative to the best site of the variant |
| ATGCACCGTTTTGCTAAAT | 0.132 Ka relative to the best site of the variant |
| ATGAACCGTTTTGCTAAAT | 0.104 Ka relative to the best site of the variant |
| ATGGGTCGTTTTGCTAAAT | 0.141 Ka relative to the best site of the variant |
| ATGCCGCGTTTTGCTAAAT | 0.195 Ka relative to the best site of the variant |
| ATGTGGCGTTTTGCTAAAT | 0.105 Ka relative to the best site of the variant |
| ATGGGCCGTTTTGCTAAAT | 0.147 Ka relative to the best site of the variant |
| ATGCGTCGTTTTGCTAAAT | 0.144 Ka relative to the best site of the variant |
| ATGTGTCGTTTTGCTAAAT | 0.132 Ka relative to the best site of the variant |
| ATGACTCGTTTTGCTAAAT | 0.586 Ka relative to the best site of the variant |
| ATGATTCGTTTTGCTAAAT | 0.122 Ka relative to the best site of the variant |
| ATGCTACGTTTTGCTAAAT | 0.117 Ka relative to the best site of the variant |

| Sequence | binding signal |
| --- | --- |
| ATGGAACGTTTTGCTAAAT | 0.208 Ka relative to the best site of the variant |
| ATGCGCCGTTTTGCTAAAT | 0.154 Ka relative to the best site of the variant |
| ATGCTCCGTTTTGCTAAAT | 0.108 Ka relative to the best site of the variant |
| ATGGCTCGTTTTGCTAAAT | 0.759 Ka relative to the best site of the variant |
| ATGCGGCGTTTTGCTAAAT | 0.0951 Ka relative to the best site of the variant |
| ATGCAGCGTTTTGCTAAAT | 0.105 Ka relative to the best site of the variant |
| ATGATCCGTTTTGCTAAAT | 0.117 Ka relative to the best site of the variant |
| ATGTGACGTTTTGCTAAAT | 0.11 Ka relative to the best site of the variant |
| ATGAGCCGTTTTGCTAAAT | 0.107 Ka relative to the best site of the variant |
| ATGTTGCGTTTTGCTAAAT | 0.193 Ka relative to the best site of the variant |
| ATGCAACGTTTTGCTAAAT | 0.142 Ka relative to the best site of the variant |
| ATGTACCGTTTTGCTAAAT | 0.142 Ka relative to the best site of the variant |
| ATGGTTCGTTTTGCTAAAT | 0.13 Ka relative to the best site of the variant |
| ATGGATCGTTTTGCTAAAT | 0.112 Ka relative to the best site of the variant |
| ATGACGCGTTTTGCTAAAT | 0.33 Ka relative to the best site of the variant |
